“And” between values parts separate entries of the source, which are not always exact repeats. Equal values may be shown once. Results filed as inconclusive are left out. The source made the active and inactive calls. Unless noted, calls come from the whole dose curve; as a rule, active = well fitted curve in either direction with a large enough effect (not every such curve was filed as active); inconclusive = small, poorly fitted or top-dose-only effect, or another doubt; inactive = flat fitted curve, though single readings scatter.
Tests used:
[1] = AP1 Signaling Pathway (AID 357); conditions: ME-180 AP-1-bla reporter, EGF-induced, beta-lactamase ratio, 5 h; series mostly up to 17.2 µM;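 note: ME-180 reporter cells stimulated with EGF at its EC50 level; % is set by controls: 0 for no effect and ±100 for the full control effect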
Summary of the method: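 Cells are seeded overnight, exposed to compound titrations and an EC50 level of EGF for 5 hours at 37 °C, then loaded with CCF4 dye for 2.5 hours. Beta-lactamase activity under the AP-1 element is read as a blue/green ratio.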

[2] = Stat Signaling Pathway (AID 446); conditions: ME-180 (cervical carcinoma) SIE beta-lactamase reporter, IL-6 stimulated, 5 h; series mostly up to 17.2 µM;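 note: ME-180 cervical cancer cells given 40 pM IL-6 alongside compound; SIE-controlled beta-lactamase reporter measured as 460/530 nm FRET emission ratio; % is set by controls: 0 for no effect and ±100 for the full control effect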
Summary of the method: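 IL-6/STAT signaling read in ME-180 cells via an SIE beta-lactamase reporter. Stimulus was 40 pM IL-6 (its AC50) for 5 hrs, so both activation and inhibition register.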

[3] = target: Lysosomal acid glucosylceramidase (Homo sapiens) (UniProt P04062); experiment: Glucocerebrosidase-p2 (AID 348; in the data active = potency below about 10 µM; note: potency is the fitted concentration of half-maximal effect); conditions: purified GBA, blue fluorogenic substrate, 40 min
Lysosomal acid glucosylceramidase (Homo sapiens), sequence (P04062 whole entry, looked up): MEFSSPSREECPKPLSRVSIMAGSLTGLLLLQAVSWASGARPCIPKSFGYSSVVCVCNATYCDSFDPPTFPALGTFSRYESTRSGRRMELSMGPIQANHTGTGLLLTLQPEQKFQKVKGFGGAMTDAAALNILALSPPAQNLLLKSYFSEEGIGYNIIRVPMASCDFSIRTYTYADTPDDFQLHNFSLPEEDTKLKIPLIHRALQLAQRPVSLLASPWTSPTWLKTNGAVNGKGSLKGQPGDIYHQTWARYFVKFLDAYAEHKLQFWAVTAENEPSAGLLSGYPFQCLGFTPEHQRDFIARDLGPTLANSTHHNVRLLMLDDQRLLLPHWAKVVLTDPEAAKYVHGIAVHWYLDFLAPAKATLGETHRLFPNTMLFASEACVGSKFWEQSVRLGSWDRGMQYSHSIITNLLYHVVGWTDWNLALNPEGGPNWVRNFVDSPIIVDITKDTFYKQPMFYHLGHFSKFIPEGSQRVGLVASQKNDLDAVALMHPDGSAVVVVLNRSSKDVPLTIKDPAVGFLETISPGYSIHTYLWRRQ
Summary of the method: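 Compounds titrated from 0.6 nM upwards against 0.2 nM enzyme in pH 5.9 citric acid/KH2PO4, taurocholate, tween-20; blue fluorogenic substrate 80 uM, 40 min room temperature, stopped and read Ex 365/Em 440 for AC50.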

[4] = NFAT Signaling Pathway (AID 444); conditions: Jurkat NFAT-bla M1, carbachol, beta-lactamase ratio, 5 h; at 17.2 µM (top of the series) unless noted;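 note: carbachol stimulus at about its EC50 of 1 µM final; % is set by controls: 0 for no effect and ±100 for the full control effect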
Summary of the method: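 Jurkat cells carrying an NFAT-driven β-lactamase reporter and co-transfected muscarinic M1 receptor were treated with compound plus carbachol (1 uM final, an EC50 level) for 5 h at 37 °C. CCF4 loading followed for 1 h at RT; 460/530 nm ratio gave %activity.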

[5] = target: Glucocorticoid receptor (Homo sapiens) (UniProt P04150); experiment: GR-GFP Redistribution (AID 450;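 active = compounds whose dose series gives a full or clear partial fitted curve of increased nuclear translocation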; note: potency is the fitted concentration of half-maximal effect); conditions: U2OS GR-GFP nuclear translocation, laser cytometry, 2 h
Glucocorticoid receptor (Homo sapiens), sequence (P04150 whole entry, looked up, the tested form may be a part): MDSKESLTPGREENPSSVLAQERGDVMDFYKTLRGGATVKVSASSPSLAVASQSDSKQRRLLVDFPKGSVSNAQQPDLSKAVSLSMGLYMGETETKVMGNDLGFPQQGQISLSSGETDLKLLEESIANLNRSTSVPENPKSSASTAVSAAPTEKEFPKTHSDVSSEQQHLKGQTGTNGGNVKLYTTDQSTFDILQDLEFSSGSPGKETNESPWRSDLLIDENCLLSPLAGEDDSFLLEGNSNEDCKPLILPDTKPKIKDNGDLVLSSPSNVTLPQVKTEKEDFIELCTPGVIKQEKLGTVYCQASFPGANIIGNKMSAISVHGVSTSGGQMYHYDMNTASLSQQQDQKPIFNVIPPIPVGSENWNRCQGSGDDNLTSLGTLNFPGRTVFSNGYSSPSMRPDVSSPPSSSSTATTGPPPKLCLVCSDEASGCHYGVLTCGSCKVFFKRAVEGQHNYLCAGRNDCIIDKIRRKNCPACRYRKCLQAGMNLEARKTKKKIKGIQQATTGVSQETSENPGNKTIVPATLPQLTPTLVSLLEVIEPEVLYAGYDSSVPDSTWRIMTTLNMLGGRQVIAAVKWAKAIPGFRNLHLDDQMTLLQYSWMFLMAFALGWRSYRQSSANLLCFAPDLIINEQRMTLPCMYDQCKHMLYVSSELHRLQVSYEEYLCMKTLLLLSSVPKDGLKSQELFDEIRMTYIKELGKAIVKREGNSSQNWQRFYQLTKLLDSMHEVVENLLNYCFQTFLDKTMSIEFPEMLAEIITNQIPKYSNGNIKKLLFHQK

[6] = target: Glucocorticoid receptor (Homo sapiens) (UniProt P04150); experiment: GR-EFC Redistribution (AID 451; calls by dose curve; note: potency is the fitted concentration of half-maximal effect); conditions: CHO-K1 GR-EFC translocation, beta-gal luminescence, 2 h
Summary of the method: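 CHO-K1 cells stably expressing nuclear-localized β-gal enzyme acceptor and GR fused C-terminally to the enzyme donor fragment; ligand-driven nuclear translocation restores β-gal by complementation. Compounds titrated up to 46 uM final, 2 h at 37 °C; luminescence read.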

[7] = target: Mitogen-activated protein kinase 10 (Mus musculus) (UniProt Q61831); experiment: JNK3 AlphaScreen Assay (AID 530); conditions: JNK3 lysate, c-Jun phosphorylation; series mostly up to 57.1 µM;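 note: kinase came from lysate of stimulated human HepG2 cells; signal reports phosphorylation of biotinylated GST-cJun 1-79 at Ser73 with 10 µM ATP; % is set by controls: 0 for no effect and ±100 for the full control effect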
Summary of the method: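 Inhibitors reduce antibody binding to phosphorylated biotin-cJun, lowering AlphaScreen luminescence. Lysates from HepG2 cells pre-activated by IL-1beta plus TNF-alpha supplied JNK3; compounds were titrated.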

[8] = target: 3',5'-cyclic-AMP phosphodiesterase 4B (Homo sapiens) (UniProt Q07343); experiment: qHTS Assay for Inhibitors of PDE-IV (AID 607; active = well fitted activation curve with a large enough effect in the main read-out, with a control signal flat, not every such curve was filed as active; note: % of control where 0% means no effect); conditions: HEK293 ACTOne CNG channel cells, membrane potential fluorescence; series mostly up to 22.9 µM
3',5'-cyclic-AMP phosphodiesterase 4B (Homo sapiens), sequence (Q07343 whole entry, looked up): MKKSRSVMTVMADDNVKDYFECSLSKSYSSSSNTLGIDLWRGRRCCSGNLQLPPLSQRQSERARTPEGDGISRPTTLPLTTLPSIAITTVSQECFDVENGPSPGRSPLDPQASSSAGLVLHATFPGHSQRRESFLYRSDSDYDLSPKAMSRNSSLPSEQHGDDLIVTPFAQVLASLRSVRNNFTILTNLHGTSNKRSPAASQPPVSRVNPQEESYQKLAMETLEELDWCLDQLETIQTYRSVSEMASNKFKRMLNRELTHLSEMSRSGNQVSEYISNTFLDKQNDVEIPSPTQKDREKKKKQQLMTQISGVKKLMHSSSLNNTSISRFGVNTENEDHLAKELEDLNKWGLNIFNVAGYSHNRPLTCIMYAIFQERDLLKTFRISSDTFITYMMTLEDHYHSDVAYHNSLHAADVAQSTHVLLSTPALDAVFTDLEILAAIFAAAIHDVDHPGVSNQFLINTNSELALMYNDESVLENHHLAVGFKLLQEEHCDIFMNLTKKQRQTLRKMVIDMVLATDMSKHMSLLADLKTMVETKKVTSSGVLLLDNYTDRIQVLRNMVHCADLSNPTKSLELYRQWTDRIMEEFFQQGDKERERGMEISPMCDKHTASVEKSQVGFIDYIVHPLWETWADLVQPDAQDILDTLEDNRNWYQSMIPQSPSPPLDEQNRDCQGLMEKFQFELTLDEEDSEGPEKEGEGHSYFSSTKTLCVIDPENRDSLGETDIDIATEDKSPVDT
Summary of the method: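 Live HEK293 cells with a modified cyclic nucleotide-gated (CNG) channel report intracellular cAMP via membrane-potential dye fluorescence (ex 535/em 590 nm). Endogenous PDE-IV was targeted. Compounds were tested at up to 22.9 uM final; RO 20-1724 100 uM served as control.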

[9] = target: Cytochrome P450 1A2 (Homo sapiens) (UniProt P05177); experiment: p450-cyp1a2 (AID 410; calls by dose curve; note: potency is the fitted concentration of half-maximal effect;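 for activity change, negative = inhibition: -100% = full effect of reference inhibitor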); conditions: recombinant CYP1A2, luciferin-ME demethylation, luminescence; series mostly up to 25.6 µM
Cytochrome P450 1A2 (Homo sapiens), sequence (P05177 whole entry, looked up): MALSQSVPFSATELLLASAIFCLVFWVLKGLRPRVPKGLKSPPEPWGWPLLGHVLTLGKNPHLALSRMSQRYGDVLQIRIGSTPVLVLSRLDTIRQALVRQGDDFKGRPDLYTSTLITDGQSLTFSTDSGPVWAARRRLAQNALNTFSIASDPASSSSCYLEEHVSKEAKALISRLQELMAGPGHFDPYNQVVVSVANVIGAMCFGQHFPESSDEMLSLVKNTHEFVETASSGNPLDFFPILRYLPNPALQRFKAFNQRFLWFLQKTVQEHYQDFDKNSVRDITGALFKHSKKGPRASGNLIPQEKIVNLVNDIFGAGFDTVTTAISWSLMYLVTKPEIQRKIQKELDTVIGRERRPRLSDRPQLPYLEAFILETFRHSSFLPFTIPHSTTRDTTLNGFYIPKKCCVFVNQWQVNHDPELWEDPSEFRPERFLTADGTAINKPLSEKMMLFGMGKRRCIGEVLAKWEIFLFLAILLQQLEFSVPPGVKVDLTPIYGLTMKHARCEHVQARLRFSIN
Summary of the method: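 20nM CYP1A2 with 100uM Luciferin-ME (at Km) in 100mM KPO4; compound preincubated 10 min, NADPH regeneration added, 60 min at room temperature. Luciferin quantified by luminescence after detection reagent; normalized to 57 uM furafylline.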

[10] = Cell Viability - BJ (AID 421; calls by dose curve;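 note: potency is the fitted concentration of half-maximal effect; cells exposed to compound for 40 hours at 37 °C before readout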); conditions: BJ fibroblast viability, qHTS
Summary of the method: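 Quantitative HTS: ATP depletion in BJ cells after 40 hr compound exposure in complete culture medium, detected with CellTiter-Glo; AC50 from standard Hill fits.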

[11] = Cell Viability - Hek293 (AID 427;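 active = compounds whose dose-response curve shows a full or clear partial loss of cell viability, called from curve shape rather than a numeric limit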;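 note: potency is the fitted concentration of half-maximal effect; cells exposed to compound for 40 hours at 37 °C before reading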); conditions: qHTS
Summary of the method: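 AC50 values derive from Hill-modelled concentration-response of ATP-based luminescence, normalized between DMSO-only and 100 uM tamoxifen controls. Cells were exposed in complete culture medium for 40 hr at 37 °C before detection.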

[12] = Cell Viability - HepG2 (AID 433; calls by dose curve;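 note: potency is the fitted concentration of half-maximal effect; potency for ATP loss meaning cytotoxicity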); conditions: qHTS
Summary of the method: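 Read-out is luciferase-based quantitation of cellular ATP as a measure of viable HepG2 cells after 40 h treatment at 37 °C. Signal decrease is scaled between DMSO-only and 100 uM tamoxifen controls, with AC50 fitted by the Hill equation.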

[13] = Cell Viability - MRC5 (AID 434; calls by dose curve;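 note: potency is the fitted concentration of half-maximal effect; potency reflects cytotoxicity seen as loss of intracellular ATP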); conditions: MRC5 lung fibroblast viability, qHTS
Summary of the method: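 MRC5 normal human lung fibroblasts (1500/well) were treated with compounds for 40 hr at 37 °C in complete medium, and viable cells were measured as intracellular ATP by CellTiter-Glo luminescence. AC50 came from Hill fits, normalized to DMSO and 100 uM tamoxifen.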

[14] = Cell Viability - SK-N-SH (AID 435; calls by dose curve;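 note: potency is the fitted concentration of half-maximal effect; compound exposure lasted 40 h at 37 °C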); conditions: SK-N-SH neuroblastoma cell viability qHTS
Summary of the method: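 Luminescent ATP signal served as the viability read-out after 40 hours of compound treatment of human neuroblastoma SK-N-SH cells. Concentration-response data, scaled between DMSO and 100 uM tamoxifen, gave AC50 values by standard Hill modeling.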

[15] = Cell Viability - N2a (AID 540; active = well fitted curve in the direction sought with a large enough effect; an effect the other way counts as inactive or inconclusive;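 note: plate controls were DMSO alone for no effect and tamoxifen control for full effect; nearly all actives have a fitted effect of over 45% in size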); conditions: N2a mouse neuroblastoma cell viability; at 92.2 µM (top of the series)
Summary of the method: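 Mouse neuroblastoma N2a cells, 1500/well, exposed to compounds 40 h at 37 °C in complete medium. Viability measured as cellular ATP by CellTiter-Glo luminescence; AC50 from Hill fits of concentration-response.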

[16] = Cell Viability - NIH 3T3 (AID 541; active = well fitted curve in the direction sought with a large enough effect; an effect the other way counts as inactive or inconclusive;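 note: plate controls were DMSO alone for no effect and tamoxifen positive control for full effect; nearly all actives have a fitted effect of over 25% in size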); conditions: NIH 3T3 cell viability, qHTS; activity change, negative = cytotoxicity: at 92.2 µM (top of the series)
Summary of the method: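 Mouse NIH 3T3 fibroblasts, 1000 cells/well, rested 5 hr at 37 °C, then exposed to compound for 40 hr at 37 °C in complete medium. Viability read as intracellular ATP by CellTiter-Glo luminescence; AC50 from Hill-equation fits of concentration-response data.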

[17] = Cell Viability - HUV-EC-C (AID 542; active = well fitted curve in the direction sought with a large enough effect; an effect the other way counts as inactive or inconclusive; note: % is set by controls: 0 for no effect and ±100 for the full control effect; nearly all actives have a fitted effect of over 35% in size); conditions: HUV-EC-C endothelial cell viability, qHTS; series mostly up to 92.2 µM
Summary of the method: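 HUV-EC-C human vascular endothelial cells, 1000/well, exposed to compound for 40 hr at 37 °C in complete medium. Intracellular ATP was read by CellTiter-Glo luminescence. AC50 came from Hill-equation fits of concentration-response data.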

[18] = Cell Viability - H-4-II-E (AID 543; active = well fitted curve in the direction sought with a large enough effect; an effect the other way counts as inactive or inconclusive; note: % is set by controls: 0 for no effect and ±100 for the full control effect; nearly all actives have a fitted effect of over 35% in size); conditions: H-4-II-E rat hepatoma viability; series mostly up to 92.2 µM
Summary of the method: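 Rat hepatoma H-4-II-E cells, 1500 per well, treated 40 h at 37 °C in complete medium. Cellular ATP read by CellTiter-Glo luminescence; AC50 from Hill fits of concentration-response.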

[19] = Cell Viability - SH-SY5Y (AID 544; active = well fitted curve in the direction sought with a large enough effect; an effect the other way counts as inactive or inconclusive;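 note: 0% = DMSO alone and -100% = 100 µM tamoxifen; nearly all actives have a fitted effect of over 55% in size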); conditions: SH-SY5Y neuroblastoma cell viability; series mostly up to 92.2 µM
Summary of the method: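 SH-SY5Y human neuroblastoma cells (1500/well) incubated 5 h, then compound-treated 40 h at 37 °C in complete medium. Viability read as intracellular ATP by CellTiter-Glo luminescence after 20 min; AC50 from Hill-equation fits of qHTS concentration-response.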

[20] = Cell Viability - Renal Proximal Tubule (AID 545; active = well fitted curve in the direction sought with a large enough effect; an effect the other way counts as inactive or inconclusive;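 note: 0% = DMSO only and -100% = 100 µM tamoxifen; nearly all actives have a fitted effect of over 40% in size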); conditions: renal proximal tubule cells viability, primary cells of rat origin; at 91.7 µM (top of the series)
Summary of the method: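 Luminescent ATP signal (CellTiter-Glo) served as the viability read-out after 40 hr compound exposure of freshly isolated rat proximal tubule cells at 37 °C. Concentration-dependent ATP loss was fitted with the Hill equation to give AC50.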

Cn1cc(NC(=O)c2cc(NC(=O)c3cc(NC=O)cn3C)cn2C)cc1C(=O)NCCC(=N)N
inactive: outcome [1] | outcome [2]

O=P(O)(O)OP(=O)(O)O
inactive: Potency [3] > 11.4 µM | outcome [1] | activity change, negative = inhibition [4] 3.99% [at 7.69 µM] | outcome [2] | Potency [5] > 46 µM | Potency [6] > 9.22 µM | activity change, negative = inhibition [7] 0.801% [at 11.4 µM] | outcome [8]

O=C(O)Cc1cc(I)c(Oc2ccc(O)c(I)c2)c(I)c1
inactive: outcome [1] | activity change, negative = inhibition [4] -22.7% | outcome [2] | Potency [5] > 20.6 µM | Potency [6] > 20.6 µM | outcome [7] | outcome [8]
active: Potency [9] 12.6 µM

CC(=O)N=c1sc(S(N)(=O)=O)nn1C
inactive: outcome [1] | Potency [9] | activity change, negative = inhibition [4] 0.015% and 12.3% | outcome [2] | Potency [5] > 20.6 µM | Potency [6] > 20.6 µM | outcome [7] | outcome [8]

Cc1cc(-c2ccc(N=Nc3ccc4c(S(=O)(=O)O)cc(S(=O)(=O)O)c(N)c4c3O)c(C)c2)ccc1N=Nc1ccc2c(S(=O)(=O)O)cc(S(=O)(=O)O)c(N)c2c1O
active: Potency [9] 12.6 µM
inactive: Potency [5] > 46 µM | Potency [6] > 46 µM

CN1C(=O)OC(C)(C)C1=O
inactive: outcome [1] | Potency [9] | activity change, negative = inhibition [4] -1.31% | Potency [5] > 20.6 µM | Potency [6] > 20.6 µM | outcome [7] | outcome [8]

N[C@@H](Cc1cc(I)c(Oc2ccc(O)c(I)c2)c(I)c1)C(=O)O
inactive: outcome [1] | activity change, negative = inhibition [4] 7.62% | outcome [2] | Potency [5] > 20.6 µM

CCCOc1cc(N)ccc1C(=O)OCCN(CC)CC
inactive: outcome [1] | outcome [2] | Potency [5] > 20.6 µM | Potency [6] > 20.6 µM | outcome [7] | outcome [8]
active: Potency [9] 12.6 µM

CNC(=O)c1c(I)c(C(=O)NCC(=O)Nc2c(I)c(C(=O)O)c(I)c(C(=O)NCCO)c2I)c(I)c(N(C)C(C)=O)c1I
inactive: outcome [1] | Potency [9] | activity change, negative = inhibition [4] -16% | outcome [2] | outcome [7] | outcome [8]

O=C(O)c1ccc(OCCn2ccnc2)cc1
inactive: outcome [1] | activity change, negative = inhibition [4] -10.7% | outcome [2] | Potency [5] > 20.6 µM

Cc1ncc(C[n+]2csc(CCO)c2C)c(N)n1
inactive: outcome [1] | activity change, negative = inhibition [4] -0.747% | outcome [2] | outcome [7] | outcome [8]

CC(=O)[C@H]1CC[C@H]2[C@@H]3C=CC4=CC(=O)CC[C@@]4(C)[C@H]3CC[C@]12C
inactive: outcome [1] | Potency [9] | outcome [2] | Potency [6] > 20.6 µM | outcome [7] | outcome [8]

CCCC(CCC)C(=O)OC1C[C@H]2CC[C@@H](C1)[N+]2(C)C (stereo not given in full)
inactive: outcome [1] | outcome [2]
active: activity change, negative = inhibition [4] -90.3%

CC(=O)Oc1cc(C(F)(F)F)ccc1C(=O)O
inactive: Potency [9] | activity change, negative = inhibition [4] 27.2% | outcome [2] | Potency [5] > 20.6 µM | Potency [6] > 20.6 µM | outcome [7]

CC(=O)Oc1cccc2c1C(=O)c1c(OC(C)=O)cc(C(=O)O)cc1C2=O
inactive: outcome [1] | activity change, negative = inhibition [4] -21.4% | outcome [2] | Potency [5] > 20.6 µM

C[C@H](CCC(=O)O)[C@H]1CC[C@H]2[C@@H]3[C@H](O)C[C@@H]4C[C@H](O)CC[C@]4(C)[C@H]3C[C@H](O)[C@]12C
inactive: Potency [10] > 92 µM | Potency [11] > 92 µM | Potency [12] > 92 µM | Potency [13] > 92 µM | Potency [14] > 92 µM | outcome [7] | activity change, negative = cytotoxicity [15] -9.32% | activity change, negative = cytotoxicity [16] -13.2% | Potency [17] | Potency [18] | Potency [19] | activity change, negative = cytotoxicity [20] 5.01%

N[C@H](CC(=O)O)C(=O)O
inactive: outcome [1] | activity change, negative = inhibition [4] 13.7% [at 38 µM] | outcome [2] | Potency [5] > 46 µM | Potency [6] > 46 µM | outcome [7] | outcome [8]

CCSc1ccc2c(c1)N(CCCN1CCN(C)CC1)c1ccccc1S2
inactive: outcome [2] | outcome [7] | outcome [8]
active: Potency [9] 0.316 µM

O=C(O)CCC(=O)c1ccc(-c2ccccc2)cc1
inactive: outcome [1] | activity change, negative = inhibition [4] -7.68% | outcome [2] | Potency [5] > 20.6 µM | Potency [6] > 20.6 µM | outcome [7] | outcome [8]
active: Potency [9] 12.6 µM

Cc1cccc(C)c1NC(=O)C1CCCCN1C (stereo not given)
inactive: outcome [1] | activity change, negative = inhibition [4] -26% | outcome [2] | Potency [5] > 20.6 µM

Cn1nnnc1SCC1=C(C(=O)O)N2C(=O)[C@@H](NC(=O)[C@H](O)c3ccccc3)[C@H]2SC1
inactive: outcome [1] | activity change, negative = inhibition [4] 5.92% | outcome [2] | Potency [5] > 20.6 µM

Reference: PubChem BioAssay (NCATS)
